Source: PubChem
ELG1 DNA repair – inhibitors of ELG1-dependent DNA repair in HEK293T cells; HEK293T ELG1-luciferase reporter, luminescence, 16 h; DNA damage induced by 5-fluorouridine; Potency, µM (series often up to 46.1 µM), for the others: at the highest dose activity change, negative = inhibition, usual class: inhibitors; hit rate 2.3% among 330,000; further: nearly all actives have a fitted effect of over 55% in size
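Quantitative HTS, concentration-response format. 2,000 cells/well co-treated with 5-fluorouridine and compound, 16 hr in 5% CO2 at 37 °C; ONE-Glo luminescence read after 30 min.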
ALOX12 inh – inhibitors of human 12S-lipoxygenase ALOX12; P18054; purified 12hLO, xylenol orange hydroperoxide absorbance; Potency, µM (doses to about 108 µM), for inactives: top-dose activity change, negative = inhibition, actives largely listed as inhibitors; hit rate 1.1% among 580,000; AID 1671190
Target sequence (P18054 whole entry, looked up): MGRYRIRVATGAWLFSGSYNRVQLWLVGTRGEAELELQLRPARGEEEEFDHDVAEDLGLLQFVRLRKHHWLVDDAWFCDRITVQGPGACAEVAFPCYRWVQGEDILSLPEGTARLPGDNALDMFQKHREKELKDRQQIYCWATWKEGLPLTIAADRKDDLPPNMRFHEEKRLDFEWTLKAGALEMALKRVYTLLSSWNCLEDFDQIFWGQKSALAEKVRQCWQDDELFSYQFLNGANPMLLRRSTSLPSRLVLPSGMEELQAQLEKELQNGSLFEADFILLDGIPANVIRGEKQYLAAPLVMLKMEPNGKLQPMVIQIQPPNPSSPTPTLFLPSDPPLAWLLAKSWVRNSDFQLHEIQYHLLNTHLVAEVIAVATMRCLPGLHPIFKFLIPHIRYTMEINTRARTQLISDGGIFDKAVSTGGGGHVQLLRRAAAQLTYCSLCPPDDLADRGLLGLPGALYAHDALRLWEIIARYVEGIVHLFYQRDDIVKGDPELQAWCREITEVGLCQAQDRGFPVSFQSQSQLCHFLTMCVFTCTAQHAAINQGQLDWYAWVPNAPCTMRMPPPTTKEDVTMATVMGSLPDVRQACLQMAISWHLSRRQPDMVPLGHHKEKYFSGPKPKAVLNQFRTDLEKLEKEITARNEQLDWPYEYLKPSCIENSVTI
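Hydroperoxide product was detected by ferrous iron/xylenol orange as the 573 to 405 nm absorbance ratio. Arachidonic acid at 40 uM (final) was turned over for 30 min at room temperature by 150 nM human 12hLO, pH 7.0 Hepes buffer, after 15 min compound preincubation.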
RORg inh – ROR gamma (mouse) transcription inhibition. P51450. Drosophila S2 Gal4-RORgamma UAS-luciferase reporter, 20 h. Potency, µM (highest dose often 53.6 µM), for inactives: at the highest dose activity change, negative = inhibition, actives largely listed as inhibitors. hit rate 5.4% among 310,000. AID 2551; further: nearly all actives have a fitted effect of over 60% in size
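Read-out: Photinus luciferase luminescence; inhibitors lower reporter signal. Insect Schneider cells with Gal4-ROR gamma fusion under metallothionein promoter, UAS reporter; 700 uM final copper sulfate induction, 20 hr, ambient temperature.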
Gal4-VP16 FLuc – Gal4-VP16 reporter inhibition counter-screen. Potency, µM (doses to about 53.6 µM), for the others: top-dose activity, negative = inhibition, actives largely listed as inhibitors. Drosophila S2 Gal4-VP16 UAS-luciferase, luminescence, 20 h. hit rate 3.5% among 310,000. AID 2546;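 further: Gal4-VP16 expression switched on by copper sulfate through the metallothionein promoter; nearly all actives have a fitted effect of over 50% in size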
DT40 TDP1 no CPT – qHTS for Inhibitors of human tyrosyl-DNA phosphodiesterase 1 (TDP1): qHTS in cells in absence of CPT; DT40 Tdp1-/- hTDP1 cells, no CPT, ATP luminescence, 48 h; Potency, µM (doses to about 46.2 µM), for the others: at the highest dose activity change, negative = growth inhibition, most hits filed as inhibitors; hit rate 15% among 420,000; further: nearly all actives have a fitted effect of over 55% in size
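Seeded 400 DT40-hTDP1 cells/well (vehicle DMSO, no 20 nM CPT); pinned compounds; ≥48 hr at 37 °C; CellTiter-Glo luminescence as viability measure.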
DT40 TDP1 CPT – DT40-hTDP1 cell growth loss with CPT; Potency, µM (series often up to 46.2 µM), inactives show at the highest dose activity change, negative = growth inhibition, most hits filed as inhibitors; hit rate 12% among 420,000; chicken DT40 Tdp1-/-;hTDP1 cells + 20 nM CPT, ATP luminescence, 48 h; further: nearly all actives have a fitted effect of over 55% in size
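Chicken DT40 Tdp1-/- cells complemented with human TDP1, 400 cells/well, exposed to compounds plus 20 nM camptothecin for at least 48 h at 37 C; viability read as ATP content by CellTiter-Glo luminescence.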
Active calls of the source: *; ? = inconclusive; · = no result given; [ ] = another dose, or the depositor's remark. An excerpt weighted towards active compounds, which were near 15% of everything screened. The call rests on the fitted dose curve; in most records, active means well fitted curve in the direction sought with a large enough effect; inconclusive means small, poorly fitted or top-dose-only effect, or another doubt; inactive means no such curve, though single readings can be large; an effect the other way counts as inactive or inconclusive. On the % scale 0 is the no-effect control and ±100 the full control effect; potency means the concentration at half of the fitted maximal effect.

SMILES | ELG1 DNA repair | ALOX12 inh | RORg inh | Gal4-VP16 FLuc | DT40 TDP1 no CPT | DT40 TDP1 CPT
O=[N+]([O-])c1cccc(C2Nc3cccc4cccc(c34)N2)c1 | 2% | ? | -3% | -20% | 21µM* | ?
O=C(c1ccc2c(c1)[nH]c(=S)n1c3ccccc3nc21)N1CCN(c2cccc(Cl)c2)CC1 | -15% | 2% | 2% | -6% | 18µM* | 18µM*
COCCN1CCC(N2CCN(S(=O)(=O)c3ccc(C(F)(F)F)cc3)CC2)C1=O (centres undefined) | · | 6% | · | · | · | ·
Cc1cc(/C=C(\C#N)c2nc3ccccc3s2)cc2c1OC(C)C2 (centres undefined) | · | -2% | · | · | · | ·
CC(C)CC(=O)NC[C@@H]1C[C@H](F)CN1C(=O)CCCc1cccs1 | · | 59% | · | · | · | ·
CC(C)N(C(=O)CC(C#N)(CC(=O)N(C(C)C)C(C)C)c1nc2ccccc2s1)C(C)C | · | -3% | · | · | · | ·
O=S(=O)(c1ccc(F)cc1)N1CCCNCC1 | ? | 0% | 0% | 1% | 1% | -3%
CSc1ccc(S(=O)(=O)N2CCC(C(=O)N3CCc4ccccc4C3)CC2)cc1 | -9% | -10% | 30% | 4% | ? | ?
CCC(NC(=O)c1ccc2nc(-c3ccc(F)cc3)cn2c1)c1ncc(C)[nH]1 (centres undefined) | · | 35% | · | · | · | ·
CC(=O)Nc1ccccc1-c1c(C)nn2c1N(C(=O)Cc1cccc(Cl)c1)CCC2 | · | 2%[176 µM] | · | · | · | ·
N#Cc1cnn(-c2nc(SCc3ccccc3)nc3sc4c(c23)CCCC4)c1N | -4% | -10% | -36% | 12% | 4% | -20%
CCCC(=O)N1CCC1(C)C(=O)Nc1ccccc1-c1ccccc1 (centres undefined) | · | -7% | · | · | -12% | -20%
CCOC(=O)c1ccccc1NC(=O)Cn1c(=O)n(CCC(=O)NCc2ccccc2OC)c(=O)c2ccccc21 | · | -17% | · | · | 16µM* | ?
OCCN(Cc1ccccc1)C(=S)Nc1ccc(Cl)cc1Cl | 14% | 0% | ? | ? | ? | ?
CC1=C(C(=O)OCCOc2ccccc2)C(c2ccsc2)NC(=O)N1C (centres undefined) | 23µM* | -8% | ? | -3% | 21µM* | ?
O=C(N/N=C/c1cn(-c2ccccc2)nc1-c1cccnc1)c1cccnc1 | ? | 4% | 14µM* | ? | -22% | -29%
Cc1ccccc1-n1c(C)nnc1SCc1nc2ccccc2o1 | · | -11% | · | · | · | ·
COc1ccccc1C(=O)Nc1ccc2nc(SCCOc3ccccc3C)sc2c1 | · | -18% | · | · | 18µM* | 16µM*
CN(C)S(=O)(=O)c1cccc(NC(=S)N/N=C/c2ccco2)c1 | -6% | 0% | 1.1µM* | 3.2µM* | 5.8µM* | 4.6µM*
O=C1NC(C(=O)O)=CC(c2ccc(Br)cc2)N1 (centres undefined) | · | -39% | · | · | · | ·
O=c1c2c3c(sc2n2c(=S)[nH]nc2n1-c1ccccc1)CCC3 | 0% | 5% | 0% | 6% | -27% | 7%
O=C(NCC(c1cccs1)N1CCOCC1)c1ccccc1NS(=O)(=O)c1ccc(Cl)cc1 (centres undefined) | ? | ? | ? | -6% | ? | ?
Cc1ccc(Nc2c(-c3ccc(O)cc3)nc3cccc(C)n23)cc1 | · | -18% | · | · | ? | 23µM*
Cc1cc(C)c2nc(Cl)c(CN(Cc3ccco3)C(=O)Nc3ccccc3C)cc2c1 | -1% | 7% | ? | -27% | 4.6µM* | 5.2µM*
CC(C)CC1C(=O)N(Cc2cn(CCC3OCCCO3)nn2)CCS(=O)(=O)N1Cc1ccc(-c2ccc(F)cc2)cc1 (centres undefined) | · | 1% | · | · | ? | ?
COc1ccccc1-c1csc(C(O)(c2ccccc2)C(F)(F)F)n1 (centres undefined) | · | ? | · | · | 18µM* | ?
